Data reported in PubChem BioAssay (Tox21).
Inconclusive results are not listed. Unmarked numbers belong to inactive results. The call rests on the fitted dose curve.

Test: qHTS assay to identify small molecule agonists of H2AX - cell viability counter screen (AID 1224847); further: top concentration of the series differs between compounds; nearly all actives have a fitted effect of over 30% in size
Conditions: CHO-K1 viability, CellTiter-Glo luminescence, 3 h; series mostly up to 70.9 µM; activity change, negative = cytotoxicity: at the top concentration
Source text: National Center for Advancing Translational Sciences [NCATS]
NIH Chemical Genomics Center [NCGC]
U.S. Environmental Protection Agency [EPA]
National Institutes of Environmental Health Sciences [NIEHS]
National Toxicology Program [NTP]
U.S. Food and Drug Administration [FDA]
HTRF phospho-H2AX (Ser139) assay (Cisbio Bioassays, US) enables the quantitative detection of the histone variant H2AX when phosphorylated on serine 139. When double-stranded DNA breaks, either by ionizing radiation or endogenous physiological processes, H2AX becomes phosphorylated at Ser139. This phospho-Ser139 serves as a sensitive biomarker for the detection of such breaks, localizing the site of DNA repair. So, HTRF phospho-H2AX Ser139 is a pertinent assay to study genome stability, the cell cycle, DNA repair, and it serves as a biomarker for cancer, and to understand aging. Wild type CHO-K1 cells were used to identify the inducers of Phospho-H2AX Ser 139 from the Tox21 compound collections. Also cytotoxicity of the Tox21 10K compound library against the CHO-K1 cell line was tested by measuring the cell viability using CellTiter-Glo assay (Promega, Madison, WI).
Tox21 Assay Protocol Summary:
The CHO-K1 cells suspended in culture medium containing 10% FBS were dispensed at 1000 cells/ 3 ul/well in 1536-well white wall/solid bottom plates (Greiner Bio-One North America, NC) using a Multidrop Combi (Thermo Fisher Scientific Inc., Waltham, MA). After the assay plates were incubated at 37C overnight, 23 nl of compounds at 15 concentrations (from 5-48 columns) or positive control (from 1 to 4 columns) were transferred to the assay plates using a Pintool station (Wako, San Diego, CA) into each well resulting in a final DMSO concentration of 0.76%. After 3hr incubation at 37C, 3 uL/well CellTiter-Glo luminescent cell viability reagent (Promega Corporation, Madison, WI) was added using a Flying Reagent Dispenser (FRD) (Aurora Discovery, CA). After incubation at room temperature for 30 min, the luminescence intensity was read using a ViewLux plate reader (PerkinElmer, Waltham, MA).
On the % scale 0 is the no-effect control and ±100 the full control effect.

| SMILES | activity change, negative = cytotoxicity |
| --- | --- |
| O=C(O)CN(CCOCCOCCN(CC(=O)O)CC(=O)O)CC(=O)O | 3.97% [at 0.582 µM] |
| CO[C@]12C[C@@H](COC(=O)c3cncc(Br)c3)CN(C)[C@@H]1Cc1cn(C)c3cccc2c13 | -12% |
| O=C1CC2CC1C1CCCC21 (stereo not given) | 3.71% [at 154 µM] |
| CC(C)(O)C(=O)c1ccccc1 | 11.2% [at 154 µM] |
| COC(=O)CC(C)=O | 1.02% [at 154 µM] |
| CC(C)(C)NCCNC(C)(C)C | -3.93% [at 154 µM] |
| Cc1ccc(Cl)cc1Cl | 5.58% [at 154 µM] |
| NS(=O)(=O)c1cc2c(cc1Cl)NC(C1CC3C=CC1C3)NS2(=O)=O (stereo not given) | 0.51% |
| Brc1c(NC2=NCCN2)ccc2nccnc12 | -5.95% |
| O=C1OC(=O)C2CCCCC12 (stereo not given) | 0.903% [at 154 µM] |
| CCCCCCCCS(=O)(=O)Cl | 0.338% [at 154 µM] |
| COc1c(N2C[C@@H]3CCCN[C@@H]3C2)c(F)cc2c(=O)c(C(=O)O)cn(C3CC3)c12 | 2.25% |
| CC(C)(C)c1nnc(NS(=O)(=O)c2ccccc2)s1 | 1.88% |
| Nc1ccccc1S(=O)(=O)O | 0.789% [at 154 µM] |
| NCCCNCCSP(=O)(O)O | -5.36% [at 14 µM] |
| O=C1CCCC(=O)C1 | 7.28% [at 154 µM] |
| CCn1nc(C(=O)O)c(=O)c2cc3c(cc21)OCO3 | 0.447% |
| CCCN1CCCC[C@H]1C(=O)Nc1c(C)cccc1C | 0.211% |
| Cc1ccc(=O)n(-c2ccccc2)c1 | 2.03% |
| NC(=O)Nc1ccccc1 | 5.94% [at 154 µM] |

| SMILES | activity change, negative = cytotoxicity |
| --- | --- |
| CN1CCN(c2cc3c(cc2F)c(=O)c(C(=O)O)cn3-c2ccc(F)cc2)CC1 | 5.06% |
| CCOC(=O)c1ccc(C)cc1 | 5.06% [at 154 µM] |
| CN1CCC(=C2c3ccccc3CC(=O)c3sccc32)CC1 | -7.3% |
| Nc1nc2c(ncn2COC(CO)CO)c(=O)[nH]1 | 1.64% |
| O=C(CCCN1CCN(c2ccccn2)CC1)c1ccc(F)cc1 | -7.9% |
| O=C(c1ccccc1)C1CCCCC1 | -10.6% [at 154 µM] |
| CCOC(=O)C(=O)OCC | 4.42% [at 154 µM] |
| CCN1CCC[C@H]1CNC(=O)c1cc(S(N)(=O)=O)ccc1OC | 2.9% |
| CCCCCCOC(=O)CCCCC(=O)OCCCCCC | 2.43% [at 154 µM] |
| O=c1[nH]c(=O)n([C@H]2C[C@H](O)[C@@H](CO)O2)cc1I | -1.48% |
| CCC(C)C1CCCCC1=O (stereo not given) | 2.37% [at 154 µM] |
| ClC(Cl)(Br)Br | -3.25% [at 154 µM] |
| O=c1cc(CO)occ1O | 0.786% |
| C[C@](N)(Cc1ccc(O)cc1)C(=O)O | 2.42% [at 14 µM] |
| C[C@H](NC(CCc1ccccc1)C(=O)O)C(=O)N1CCC[C@H]1C(=O)O (stereo not given in full) | -0.805% |
| FC(F)OC(Cl)C(F)(F)F (stereo not given) | -0.0966% [at 154 µM] |
| CC(C)NCCCC1(C(N)=O)c2ccccc2-c2ccccc21 | -9.18% |
| C[C@H]1C[C@@H](O)CC(C)(C)C1 | 0.0615% [at 154 µM] |
| O=Cc1cccc([N+](=O)[O-])c1 | 2.04% [at 154 µM] |
| CCS(=O)(=O)c1ccc(OC)c(C(=O)OC)c1 | 4.87% |
